Assay outcomes (PubChem BioAssay)
Pol kappa inh: inhibitors of human DNA polymerase kappa. Q9UBT6. AID 588579. 0.53% of 400,000 active. Potency, µM (titrated, usually from 107 µM), for inactives: at the top dose activity, negative = inhibition, hits mostly inhibitors. purified Pol kappa, fluorescent DNA synthesis assay, 10 min; further: on the % scale 0 is the no-effect control and ±100 the full control effect
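Here, compound and 10 nM enzyme are combined for 15 min at room temperature; adding 50 nM substrate (final) starts DNA synthesis, tracked by fluorescence at 0 and 10 min against buffer-only wells.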
POLB inh: blocks human DNA polymerase beta activity; Pol beta primer extension/strand displacement, fluorescence kinetic; Potency, µM (series often up to 114 µM), for the others: top-dose activity change, negative = inhibition, hits mostly inhibitors; P06746; 1.3% of 340,000 active; further: on the % scale 0 is the no-effect control and ±100 the full control effect
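Reaction started by 50 nM substrate onto compound-treated Pol beta (10 nM, 15 min preincubation, room temperature); plates read at 0 min and 10 min. Normalized concentration-effect data fitted by four-parameter Hill equation.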
WRN inhibitor: inhibitors of human WRN helicase; Q14191; WRN helicase unwinding, fluorescent forked duplex, kinetic; Potency, µM (titrated, usually from 114 µM), for inactives: top-dose activity change, negative = inhibition, hits mostly inhibitors; 0.46% of 360,000 active; AID 651768; further: on the % scale 0 is the no-effect control and ±100 the full control effect; nearly all actives have a fitted effect of over 55% in size
Target sequence (Q14191 whole entry, looked up): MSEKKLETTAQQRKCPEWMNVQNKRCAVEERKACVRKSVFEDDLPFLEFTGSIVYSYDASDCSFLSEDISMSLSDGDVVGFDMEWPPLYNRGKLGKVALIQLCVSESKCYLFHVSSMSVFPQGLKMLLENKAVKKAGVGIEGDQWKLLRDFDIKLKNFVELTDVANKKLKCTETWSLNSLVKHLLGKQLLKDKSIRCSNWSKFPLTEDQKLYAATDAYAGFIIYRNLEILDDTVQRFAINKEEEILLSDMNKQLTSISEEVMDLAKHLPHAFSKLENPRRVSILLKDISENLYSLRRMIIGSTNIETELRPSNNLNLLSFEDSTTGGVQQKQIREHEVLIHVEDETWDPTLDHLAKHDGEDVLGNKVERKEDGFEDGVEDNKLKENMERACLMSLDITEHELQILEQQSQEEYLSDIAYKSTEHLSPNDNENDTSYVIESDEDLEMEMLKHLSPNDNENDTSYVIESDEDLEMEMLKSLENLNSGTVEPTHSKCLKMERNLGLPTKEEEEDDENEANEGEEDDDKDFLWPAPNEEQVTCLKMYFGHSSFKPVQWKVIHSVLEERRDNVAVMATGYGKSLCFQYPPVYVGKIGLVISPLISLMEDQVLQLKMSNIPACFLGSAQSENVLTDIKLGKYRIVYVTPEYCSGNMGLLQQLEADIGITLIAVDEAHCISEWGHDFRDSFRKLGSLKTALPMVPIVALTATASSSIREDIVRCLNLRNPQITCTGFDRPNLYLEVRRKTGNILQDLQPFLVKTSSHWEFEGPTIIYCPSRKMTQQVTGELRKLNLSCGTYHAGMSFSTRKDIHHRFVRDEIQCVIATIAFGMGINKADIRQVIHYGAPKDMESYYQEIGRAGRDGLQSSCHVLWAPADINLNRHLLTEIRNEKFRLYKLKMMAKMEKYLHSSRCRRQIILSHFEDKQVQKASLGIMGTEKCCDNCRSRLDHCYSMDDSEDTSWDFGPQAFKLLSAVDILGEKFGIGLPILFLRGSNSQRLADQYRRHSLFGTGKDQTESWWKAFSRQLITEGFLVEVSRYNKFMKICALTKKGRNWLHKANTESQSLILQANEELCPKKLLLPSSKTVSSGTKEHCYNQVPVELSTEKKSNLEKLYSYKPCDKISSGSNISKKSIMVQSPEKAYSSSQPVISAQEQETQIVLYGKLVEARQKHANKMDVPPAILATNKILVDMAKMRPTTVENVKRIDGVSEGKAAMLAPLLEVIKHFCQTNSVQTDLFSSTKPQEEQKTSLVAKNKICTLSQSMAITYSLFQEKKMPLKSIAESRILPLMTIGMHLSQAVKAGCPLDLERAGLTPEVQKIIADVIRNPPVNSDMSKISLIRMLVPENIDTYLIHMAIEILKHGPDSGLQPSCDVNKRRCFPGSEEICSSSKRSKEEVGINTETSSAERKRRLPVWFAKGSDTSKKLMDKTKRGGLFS
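Kinetic fluorescence helicase assay: unwinding of a quenched forked DNA duplex (100 nM final) with 2 mM ATP final raises red fluorescence (525/598 nm). Compounds sat 15 min at room temperature with 20 nM WRN beforehand.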
FEN1 inh-1: human FEN1 inhibition | P39748 | Recombinant FEN1 flap cleavage, fluorescence, 15 min | Potency, µM (series often up to 114 µM), inactives show at the highest dose activity change, negative = inhibition, actives largely listed as inhibitors | 0.35% of 390,000 active | AID 588795; further: on the % scale 0 is the no-effect control and ±100 the full control effect; nearly all actives have a fitted effect of over 65% in size
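With each library titrated from low to high concentration, compounds met 10 nM FEN1 for 15 min at room temperature before 50 nM substrate was added; readings at 0 and 15 min fed four-parameter Hill curve fits.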
POLH inh: inhibitors of human DNA polymerase eta; Q9Y253; recombinant Pol eta, fluorescent DNA replication assay; Potency, µM (highest dose often 114 µM), inactives show top-dose activity change, negative = inhibition, most hits filed as inhibitors; 1.2% of 390,000 active; AID 588591; further: on the % scale 0 is the no-effect control and ±100 the full control effect
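Pol eta (10 nM) was preincubated with compounds for 15 min at room temperature, after which fluorescent replication substrate (50 nM final) was added to start the reaction. Fluorescence was read kinetically at 0 and 10 min.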
POLI inh: blocks human DNA polymerase iota activity. Q9UNA4. Pol iota fluorescent replication assay, 10 min. Potency, µM (titrated, usually from 115 µM), without a hit: at the highest dose activity, negative = inhibition, usual class: inhibitors. 1% of 390,000 active
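Pol iota at 10 nM preincubated 15 min with compounds at room temperature; reaction started with fluorescent substrate, 50 nM final. Fluorescence read kinetically at 0 and 10 min; buffer-only wells as negative control.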
FEN1 inh-2: FEN1 inhibition, cherry-pick retest; shares compounds with FEN1 inh-1; FEN1 flap cleavage, TAMRA/BHQ2 fluorogenic DNA substrate; Potency, µM, actives largely listed as inhibitors; 79% of 880 active; further: nearly all actives have a fitted effect of over 60% in size
An asterisk follows results filed as active; u = inconclusive; x = no result given; [ ] = another dose, or the depositor's remark. Most compounds without a hit are left out; they make up all but 2.4% or so of the library. The call rests on the fitted dose curve; in most records, active means well fitted curve in the direction sought with a large enough effect; inconclusive means small, poorly fitted or top-dose-only effect, or another doubt; inactive means no such curve, though single readings can be large; an effect the other way counts as inactive or inconclusive. Potency means the concentration at half of the fitted maximal effect.

SMILES | Pol kappa inh | POLB inh | WRN inhibitor | FEN1 inh-1 | POLH inh | POLI inh | FEN1 inh-2
NC(=O)c1ccc2c(=O)c(O)c(-c3cc(Cl)c(N)c(Cl)c3)[nH]c2c1 | 4% | -2% | u | 56µM* | -1% | u | 38*
COc1ccccc1C1c2c(ncn(-c3ccccc3)c2=N)Oc2ccc3ccccc3c21 (centres undefined) | x | x | x | x | x | x | 11*
O=C(Nc1ccccc1C(=O)NC1CC1)c1ccc([N+](=O)[O-])o1 | -35% | x | -35% | -14% | 32µM* | 50µM* | u
COc1cc(N/C(N)=N/c2nc(C)cc(C)n2)cc(OC)c1 | -1% | 78% | 39% | u | 0% | -10% | 54*
CC(=O)Nc1sc2c(c1-c1cc3ccccc3o1)CCNC2 | x | x | x | x | x | x | 34*
COc1ccc2c(c1)N(C)/C(=C/c1cccc[n+]1C)S2 | -21% | 40µM* | -1%[11.6 µM] | 20µM* | -15% | u | u
COc1ccc(CNC(=O)C2CCCN(c3nnc(C)c4c(C)n(-c5ccc(C)cc5)nc34)C2)cc1 (centres undefined) | -4% | -19% | x | 7% | u | 38% | x
CCn1c(SCC(=O)Nc2ccc(F)cc2)nnc1C1CC1 | -14% | 7% | 5% | 9% | 2% | 8% | x
CC(C)(C)c1ccc(O)c(N=Cc2cccc([N+](=O)[O-])c2)c1 | 16% | x | x | -5% | x | 10% | x
Cc1cccc(-c2cc3nc(C)cc(NCCCN(C)C)n3n2)c1 | u | u | -6% | -22% | -15% | 6% | x
CCCCN(CC)CCNC(=O)c1cc2c(-c3ccc(Cl)cc3)nn(C)c2s1 | -13% | 3.2µM* | 88% | 45µM* | -8% | u | 38*
Cc1ccc2oc(=O)c3cc(C(=O)NCCCN4CCCCCC4)sc3c2c1 | -33% | -3% | 5%[11.6 µM] | u | 3% | 79µM* | u
Brc1ccc[n+](CCc2ccccc2)c1 | -4% | x | x | -18% | x | -1% | x
CCn1cc2nc(SCC(=O)Nc3cc(OC)cc(OC)c3)n(Cc3ccc(Cl)cc3)c(=O)c2n1 | 6% | 1% | x | 3% | -11% | 25% | x
CC(/C=C/C(=O)NO)=C\[C@@H](C)C(=O)c1ccc(N(C)C)cc1 | 6%[19.4 µM] | x | x | x | x | x | x
Cc1ccc(-n2ncc3c(NCCC4=CCCCC4)ncnc32)cc1 | -13%[60.1 µM] | 10% | x | 0% | -22% | 2% | x
O=C(Cc1cccs1)N1CCN(c2ccc(F)cc2)CC1 | -5% | 10% | -5% | 8% | -15% | 10% | x
Nn1cnnc1N/N=C\c1ccc(-c2ccccc2[N+](=O)[O-])o1 | -8% | -19% | -19% | -10% | -7% | 2.8µM* | u
Cc1c(Cl)cccc1N=Cc1ccc([N+](=O)[O-])s1 | -17% | u | -17% | 14µM* | 89µM* | 35µM* | 13*
O=C(CNC(=O)Cc1ccccc1)N=Nc1c(O)[nH]c2ccccc12 | 4% | 2% | -8% | -2% | -10% | 62% | x
CCCN(CCC)C(=O)Cn1c(=O)n(-c2ccc(Cl)c(Cl)c2)c(=O)c2c(C)c(C(=O)N(C)C)sc21 | -5%[60.1 µM] | 14% | x | 18% | 1% | 17% | x
COc1cc(OC)cc(C(=O)OCC(=O)c2cc(C)n(CC3CCCO3)c2C)c1 (centres undefined) | -8% | x | -4% | -25% | -13% | 12% | x
COc1cc(C(CCN2CCCC2)c2c(OC)cc(OC)c3ccc(=O)oc23)cc(OC)c1OC (centres undefined) | 10% | -28% | 6% | -2% | -14% | 26% | x
O=C(c1ccc2c3c(cccc13)C(=O)N(O)C2=O)N1CCCCC1 | 1% | 2% | -6%[11.6 µM] | 11µM* | -5% | -4% | 3*
CCOc1ccc(CNC(=O)C2Cc3cc(S(=O)(=O)N4CCCCCC4)ccc3N2C(C)=O)cc1 (centres undefined) | 3% | 2% | x | -4% | -23% | 26% | x
SMILES | Pol kappa inh | POLB inh | WRN inhibitor | FEN1 inh-1 | POLH inh | POLI inh | FEN1 inh-2
CCN(CC)Cc1cc2[nH]c3c4ccc(Cl)cc4ncc3c2cc1OC | u | 50µM* | -34% | 14µM* | -13% | u | u
CCCCCCCCN1[C@@H](CC(=O)O)c2ccc(/C=C/C(=O)O)cc2S1(=O)=O | u | x | x | 16% | x | -7% | x
CC(C)(C)n1ncc2c(=O)n(Cc3cccc(C(F)(F)F)c3)cnc21 | -15% | x | x | -21% | x | -20% | x
CC(C)C(C)N(Cc1ccc(C(=O)O)cc1)C(=O)c1ccc2ccccc2n1 (centres undefined) | -6% | x | 4%[11.6 µM] | -7% | -20% | u | x
O=C(NCCCN1CCN(c2ccccc2F)CC1)c1cc2c(Cl)nc3ccccc3c2s1 | -2% | -14% | x | 7% | -21% | 23% | x
O=C(COc1ccccc1-c1ccccc1)NCc1ccco1 | -16% | 7% | -4% | -14% | -13% | 67% | x
O=C(Nc1ccc(N2CCN(C(=O)c3ccccc3)CC2)cc1)c1ccc([N+](=O)[O-])o1 | -20% | 25µM* | -8%[11.6 µM] | -1% | u | u | 27*
CCN(CC)CCNc1ccc(CO)c2sc3ccccc3c(=O)c12 | u | 16µM* | -16% | 32µM* | -18% | 20µM* | 34*
O=C(CC1(O)C(=O)N(CCc2ccccc2)c2ccc(Br)cc21)c1ccccc1O (centres undefined) | -11% | -16% | x | -19% | -12% | -4% | x
CC(=O)c1cccc(NC(=O)c2ccc([N+](=O)[O-])o2)c1 | -22% | x | -1%[11.6 µM] | -1% | -14% | 79µM* | 43*
O=C(c1cccc(F)c1)N1CCC[C@@]2(CCN(c3ccncc3)C2)C1 | 2%[60.1 µM] | x | x | x | x | x | x
CC1(C)CC(=O)C2=C(C1)O[C@@]1(CCCCN3C(=O)c4ccccc4C3=O)Cc3cc(C#N)ccc3C2O1 | x | 26%[22.9 µM] | x | x | x | x | x
CCOc1ccccc1CNC(=O)CN1C(=O)CCCc2ccccc21 | 1% | 0% | x | -2% | -16% | -10% | x
COC(=O)c1c(NC(=O)c2ccc(Br)s2)sc2c1CCC2 | -14% | 2% | u | -8% | -14% | u | x
O=C(c1ccc2c(c1)OCCO2)N1CCN(S(=O)(=O)c2c(F)cccc2F)CC1 | 6% | x | x | 1% | -23% | 29% | x
COC(=O)C(=O)/C=C(\O)c1c(C)cc(C)cc1C | 0% | -1% | -9%[57.1 µM] | u | -20% | 34% | 38*
